Experimental data taken from PubChem BioAssay AID1259415 (National Center for Advancing Translational Sciences (NCATS), 2018).
“And” between values parts separate entries of the source, which are not always exact repeats. Identical values can stand only once. In all, about 410,000 compounds went through this assay and about 18,000 (4.4%) were called active. Another 7% or so got no clear call; they are omitted. The sample holds actives, similar compounds and a random draw of the others, so the mix is not that of the screen. Unmarked numbers belong to inactive results. Cut-off read from the data, not from the text of the source: active = activity change below about -60%; inconclusive = no clear call, values can overlap the other calls; inactive = above about -39%.

Test: qHTS Assay for inhibitors of the human cytomegalovirus (HCMV)
Conditions: HFF cells, HCMV-luciferase reporter, 72 h; at 57.5 µM; active compounds read low
Outline: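 Steps: HFFs plated, 16 h 37C; compounds added; HCMV-luciferase added to MOI 1 PFU/cell; 72 h 37C; OneGlo reagent, 5 min room temperature; luminescence read, normalized to controls.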
% is set by controls: 0 for no effect and ±100 for the full control effect.

Compound | activity change, negative = inhibition
CC(NC(=O)CCc1cn(Cc2ccccc2Cl)c2ccccc12)c1ccccc1 (configuration not stated) | -11.3%
CCOC(=O)C1=C(c2ccccc2)N=C2SCC(=O)N2C1c1ccc(O)c(OC)c1 (configuration not stated) | 9.04%
C[C@@H](NC(=O)OC(C)(C)C)c1nnc(S(=O)(=O)Cc2ccccc2)o1 | -105% (active)
O=C(CSC1c2ccccc2-c2ccccc21)N/N=C/c1ccccc1 | 35.4%
Cc1cc(C)c(C#N)c(Nc2cccc(Br)c2)n1 | 34%
Cc1oc(-c2ccccc2F)nc1CN1CCC(C(=O)NCCc2ccc(Cl)cc2)CC1 | 0.215%
N#C/C(=C(\O)C(F)(F)F)c1nnc2n1CCCCC2 | -0.374%
CCC(CC)NC(=O)/C=C/c1cccc([N+](=O)[O-])c1 | -60.1% (active)
Cc1ccc(NC(=O)CCCNC(=O)c2ccc(Cl)cc2)cc1S(=O)(=O)N1CCCCC1 | -15.5%
CCOC(=O)c1oc2ccc(S(=O)(=O)n3nc(-c4ccccc4OC)cc3N)cc2c1C | 0.413%
COc1ccc(-n2nc3c(c2NC(=O)Cc2cccc(C)c2)CS(=O)C3)cc1 (configuration not stated) | 0.139%
CC/C(C)=N/Nc1nc2sc3c(c2c(=O)[nH]1)CC(C)(C)OC3 | -10.6%
CCOc1cccc(/C=C/c2ccc3ccccc3n2)c1OC(C)=O | -79.7% (active)
CCCNC(=O)C(CC)n1nc(CC)n2c(cc3oc(C)cc32)c1=O (configuration not stated) | -16.8%
Cc1nc(=O)c(-c2ccccc2)c(C)n1-c1ccc(Br)cc1 | -37%
CC(C)c1ccc(NC(=O)c2ccc3c(O)c(S(=O)(=O)c4ccccc4)c(=O)[nH]c3c2)cc1 | 2.46%
CCCN(CC(=O)Nc1ccccc1C)C(=O)c1ccc(OCC(=O)N2CCOCC2)c(OCC)c1 | 0.271%
CCN(CC)CCNC(=O)CN1N=C(c2ccc(OC)cc2)CCC1=O | 29.3%
COc1ccc(-c2cc(C(F)(F)F)n3nc(-c4ccccc4)cc3n2)cc1OC | -15.9%
CN(C)C(CNC(=O)c1cccc(S(=O)(=O)Nc2ccc(Br)cc2)c1)c1ccco1 (configuration not stated) | -19.6%
CC(=O)Nc1cc(-c2ccc(N3CCN(C)CC3)cc2)cn2c(-c3ccc(F)cc3)cnc12 | -75.2% (active)
O=[N+]([O-])c1ccc(C(S(=O)(=O)Cc2ccccc2)S(=O)(=O)Cc2ccccc2)cc1 | -20.9%

Compound | activity change, negative = inhibition
CCc1cc2c(cc3c(=O)n(CC(=O)N4CCN(c5cc(Cl)ccc5C)CC4)nc(CC)n32)s1 | 12.7%
COc1ccc(-c2nc3ccccc3c(=O)n2CCc2ccc(O)cc2)cc1 | -62% (active)
C/C(N)=C(/C#N)C(=O)COC(=O)C1CCN(C(=O)c2ccc(Cl)cc2)CC1 | -65.3% (active)
Cc1[nH]c2ccccc2c1C(=O)COC(=O)c1c(-c2ccccc2)noc1C | -67.3% (active)
Cc1ccc(S(=O)(=O)N2[C@@H](c3cccc4ccccc34)C(C(=O)O)=C[C@H]2C(C)(C)C)cc1 | -14.1%
COc1ccccc1/C=C/C(=O)OCC(=O)NC1CCCCCC1 | -34.6%
O=C(CSCc1cnn(-c2ccccc2)c1-n1cccc1)NCc1ccccc1Br | -36.4%
Cc1cc(NC(=O)C(C)SCC(=O)Nc2ccccc2N2CCCCC2)no1 (configuration not stated) | -18.8%
COCCn1c(=S)[nH]c2cc(C(=O)NCCc3ccc(OC)c(OC)c3)ccc2c1=O | 29.3%
O=C(Nc1ccc(CN2CCOCC2)cc1)c1cc(Cl)ccc1Cl | -13.5%
CCC[C@H]1CCCC/C=C\CCCC(=O)OCCN1C(=O)OC(C)(C)C | -71.3% (active)
c1ccc2cc(CCCc3cc4ccccc4cn3)ncc2c1 | -18.2%
CCc1cccc(NC(=O)CN(c2ccc(C)c(C)c2)S(=O)(=O)c2ccsc2C(=O)OC)c1 | 7.64%
O=C(CCS(=O)(=O)c1cc(Br)cc2c1N(C(=O)C1CC1)CC2)Nc1ccc(Br)cc1F | -5.42%
CN(CC(=O)Nc1ccccc1Cl)C(=O)COc1cccc2c1OC(C)(C)C2 | -11.1%
CCOc1ccc2[nH]c3nc(SCC(=O)NC4CCCC4)nnc3c2c1 | -31.8%
CC(/C=C/c1ccccc1)=N\NC(=O)C1CC1(C)c1ccccc1 (configuration not stated) | -62.3% (active)
CCOc1ccc2ccccc2c1/C=N/NC(=O)c1c(C)cc(C)[nH]c1=O | -32.4%
Cc1ccccc1NC(=O)COC(=O)c1cc(C)n(C2CC2)c1C | -2.16%
O=C(COC(=O)c1cncc(Br)c1)Nc1ccc(S(=O)(=O)N2CCOCC2)cc1 | -8.88%
CCN(C(=O)CSc1nc(N)cc(=O)[nH]1)C1CCS(=O)(=O)C1 (configuration not stated) | -1.32%
COc1ccc(CCNC(=O)c2cc3cccc4c3n2CC(C)S4)c(OC)c1OC (configuration not stated) | 0%

Compound | activity change, negative = inhibition
COc1ccccc1-c1ccnc2[nH]n(-c3ccccc3)c(=O)c12 | -8.55%
CCC(=O)c1ccc(OCC(O)CN2C(=O)NC(C)(C)C2=O)cc1 (configuration not stated) | -18.3%
O=C(CCS(=O)(=O)c1ccccc1)N(Cc1cccnc1)c1nc2c(F)cccc2s1 | 112%
CCCC(=O)Nc1cc(C(=O)NCc2ccc(OC)cc2)ccc1S(=O)(=O)c1ccc(Cl)cc1 | 12.9%
Cc1nn(-c2ccccc2)c(Cl)c1/C=N/NC(=O)c1nn(C)cc1[N+](=O)[O-] | -99% (active)
O=C(Cn1cc(SCc2cccc(Cl)c2)c2ccccc21)N1CCCCC1 | 24.5%
O=C(CN1CCSCC1)N/N=C/c1ccc(F)cc1F | -10.6%
CCn1cc(C(=O)OCC(=O)Nc2cc(C)cc(C)c2)c(=O)c2ccc(C)nc21 | -39.2%
Cc1ccc(-n2nc3c(c2NC(=O)CCC2CCCCC2)CS(=O)C3)cc1 (configuration not stated) | -68.2% (active)
C/C(=N\NC(=O)Cc1ccccc1[N+](=O)[O-])c1cccnc1 | 44.6%
CCOc1ccc(NC(=O)CC2C(=O)N(c3cccc(OC)c3)C(=O)N2C2CCCCC2)cc1 (configuration not stated) | 7.53%
COc1ccccc1NC(=O)Cn1cnc2ccc(S(=O)(=O)N3CCC(C)CC3)cc2c1=O | -5.25%
O=C1CCC(=O)N1CCC(=O)N(C(=O)NC1CCCCC1)C1CCCCC1 | 14.3%
Cc1ccc(C(C(=O)NCC2CCCO2)N(C(=O)c2snc(C(N)=O)c2N)c2ccc(C(C)C)cc2)o1 (configuration not stated) | -9.39%
Cc1cccn2c(=O)c3cc(C(=O)NCCN4CCOCC4)c(=N)n(Cc4cccnc4)c3nc12 | -86% (active)
CCOC(=O)C1Cn2c(nc3c(c2=O)C(C)(CC)Cc2ccccc2-3)S1 (configuration not stated) | -19.7%
Cc1ccc(S(=O)(=O)N2CCC(C(=O)Nc3cc(C)ccc3C)CC2)cc1 | 10.8%
CC(C)c1ccc(Cn2c(COc3ccccc3)nc3ccccc32)cc1 | 57.2%
O=C(CSc1oc(-c2ccco2)nc1S(=O)(=O)c1ccccc1)c1ccc(Cl)cc1 | -17.5%
CCn1c(C)c(C)c2cc(C(=O)N3CCN(c4cccc(C)c4C)CC3)ccc21 | 0% and 13.6%
Cc1ccc(-n2c(/C=C/c3cccc(C(F)(F)F)c3)nc3ccccc3c2=O)cc1 | -5.7%
Cc1ccc(C2CC2C(=O)NN)cc1 (configuration not stated) | 7.91%

Compound | activity change, negative = inhibition
O=C(NC1(C(F)(F)F)N=C(c2ccccc2)N(C2CCCCC2)C1=O)c1ccccc1F (configuration not stated) | -18.3%
COc1ccc(Cl)cc1NC(=O)CCC(=O)c1ccc(C)cc1 | -19.2%
CCCn1c(NCc2ccc(N(CC)CC)cc2)nc2ccccc21 | -5.55%
O=C(OC12CC3CC(CC(C3)C1)C2)c1ccc(NCc2cc(O)ccc2O)cc1 | -100% (active)
CCCCN(CCCNC(=O)c1cc(Nc2ccccc2OC)nc2ccccc12)c1ccccc1 | -9.32%
CCCC12CN3CC(CCC)(CN(C1)C3c1c[nH]c3ccc(OC)cc13)C2=O (configuration not stated) | 14%
CCc1nnc(SCC(=O)Nc2cc(OC)ccc2OC)nc1CC | 0%
CCOc1ccc(NS(=O)(=O)c2ccc(Cl)c(C(=O)N(C)Cc3cccnc3)c2)cc1 | -5.24%
COc1ccc(NC(=O)CSc2nccn2C2CCCC2)cc1OC | -35.1%
CCOC(=O)[C@]12CCC=C1N(CCC1=CCCCC1)C(=O)[C@H](CC(=O)NCc1ccc(C)o1)C2 | -0.404%
O=C(NN1C(=O)C2CCCCC2C1=O)c1ccco1 (configuration not stated) | 3.07%
COC(=O)c1ccccc1NC(=O)Cn1c(=O)cc(C)c2c(C)nn(-c3cccc(Cl)c3C)c21 | -6.78%
Cc1ccc(S(=O)(=O)c2nc(-c3cccs3)oc2N2CCCCC2)cc1 | -15.8%
CN(C)S(=O)(=O)c1cc(C(=O)Nc2ccn(C)n2)c(Cl)cc1Cl | 0% (active)
O=C(NNC(=O)c1ccccc1O)c1ccccc1O | -97% (active)
O=C(NNC1=NCCC1)c1cccc(S(=O)(=O)N2CCCCC2)c1 | -11.4%
C/C(=N\NC(=O)c1cc2c(s1)CCC(C)C2)c1cccnc1 (configuration not stated) | -78.9% (active)
Cc1cc(C(=O)OCC(=O)Nc2c(F)cccc2F)c(C)n1C1CC1 | -2.16%
O=C(CCN1CCCCC1)N=Nc1c(O)[nH]c2ccccc12 | 8%
O=C(N/N=C/c1c(O)n(C2CC2)c(=S)[nH]c1=O)c1ccccc1Cl | -9.9%
CCCCC(=O)Nc1ccc(C(=O)Nc2cc(C(F)(F)F)ccc2Cl)cc1 | -64% (active)
